Several values for one entry are separate records, joined by “and”; a condition that tells them apart may be missing. Equal entries are not always repeated. Some structures have more than one record in an assay (separate samples or runs), and their calls can disagree. Activity calls are given as the source filed them. How the source made its calls: active means hit-call score of the fitted dose curve at least 0.9, where 1 is the maximum; inactive means score below 0.9.
Experiments:
Conditions in all cases: mRNA level, 48 h; actives raise or lower the signal
[1] = read-out: cysteine-aspartic acid protease (CASP8), CASP8 (gene 841); assay: LTEA_HepaRG_CASP8: Life Technologies and Expression Analysis (LTEA) Assay for cysteine-aspartic acid protease (CASP8) using HepaRG (AID 2283480)
Summary of the method: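 Differentiated HepaRG cells in serum-free induction medium, 48 h exposure, eight-point half-log series from 100 uM in 0.5% DMSO, duplicates. CASP8 mRNA by qRT-PCR, normalized to ACTB, GAPDH, POLR2A; bidirectional fit versus DMSO.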

[2] = read-out: Cytochrome P450 (CYP2B6), CYP2B6 (gene 1555); assay: LTEA_HepaRG_CYP2B6: Life Technologies and Expression Analysis (LTEA) Assay for Cytochrome P450 (CYP2B6) using HepaRG (AID 2283481)
Summary of the method: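 Using 48 h treatment of HepaRG cells in serum-free induction medium, concentrations spanned half-log steps from 100 uM in 0.5% DMSO vehicle. CYP2B6 mRNA induction or loss is scored by qRT-PCR against DMSO.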

[3] = read-out: Cytochrome P450 2C19 (Homo sapiens) (UniProt P33261); assay: LTEA_HepaRG_CYP2C19: Life Technologies and Expression Analysis (LTEA) Assay for CYP2C19 using HepaRG (AID 2283482)
Summary of the method: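 Human HepaRG liver cells received test chemicals for 48 h (highest 100 uM, half-log dilutions in 0.5% DMSO). CYP2C19 mRNA induction or loss is read by multiplexed qRT-PCR and fitted in both directions versus vehicle.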

CYP2C8 (gene 1558) = assay: LTEA_HepaRG_CYP2C8: Life Technologies and Expression Analysis (LTEA) Assay for CYP2C8 using HepaRG (AID 2283483)
Summary of the method: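 Differentiated HepaRG cells in serum-free induction medium exposed 48 h in duplicate to 8 half-log concentrations from 100 uM in 0.5% DMSO. CYP2C8 mRNA by qRT-PCR normalized to ACTB, GAPDH, POLR2A; bidirectional fit versus DMSO.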

CYP2C9 (gene 1559) = assay: LTEA_HepaRG_CYP2C9: Life Technologies and Expression Analysis (LTEA) Assay for CYP2C9 using HepaRG (AID 2283484)
Summary of the method: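 Differentiated human HepaRG cells in serum-free induction medium were exposed 48 h to chemicals in 8-point half-log series from 100 uM (0.5% DMSO), in duplicate. CYP2C9 mRNA was measured by qRT-PCR, normalized to ACTB/GAPDH/POLR2A, with bidirectional fitting versus DMSO.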

CYP4A11 (gene 1579) = assay: LTEA_HepaRG_CYP4A11: Life Technologies and Expression Analysis (LTEA) Assay for CYP4A11 using HepaRG (AID 2283486)
Summary of the method: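 Readout is CYP4A11 mRNA induction or suppression (qRT-PCR, ACTB/GAPDH/POLR2A normalization) in human HepaRG cells after 48 h chemical treatment, concentrations to 100 uM in 0.5% DMSO, fitted bidirectionally against vehicle.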

[4] = read-out: Cytochrome P450 3A4 (Homo sapiens) (UniProt P08684); assay: LTEA_HepaRG_CYP3A4: Life Technologies and Expression Analysis (LTEA) Assay for CYP3A4 using HepaRG (AID 2283487)
Summary of the method: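 Differentiated HepaRG cells, plated 48 h, then dosed 48 h in serum-free induction medium with 0.5% DMSO, 8 half-log concentrations up to 100 uM, duplicate. CYP3A4 mRNA by qRT-PCR, normalized to ACTB/GAPDH/POLR2A; bidirectional fit versus DMSO.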

[5] = read-out: DNA damage-inducible transcript 3 (DDIT3), DDIT3 (gene 1649); assay: LTEA_HepaRG_DDIT3: Life Technologies and Expression Analysis (LTEA) Assay for DNA damage-inducible transcript 3 (DDIT3) using HepaRG (AID 2283488)
Summary of the method: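 Changes in DDIT3 transcript, in either direction relative to 0.5% DMSO vehicle, were quantified by TaqMan qRT-PCR after 48 h chemical exposure of HepaRG cells at 8 concentrations, maximum 100 uM.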

[6] = read-out: Pro-epidermal growth factor (Homo sapiens) (UniProt P01133); assay: LTEA_HepaRG_EGF: Life Technologies and Expression Analysis (LTEA) Assay for Epidermal growth factor (EGF) using HepaRG (AID 2283489)
Summary of the method: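 EGF expression changes in human HepaRG cells are scored by bidirectional fitting relative to 0.5% DMSO controls. Chemicals are tested at eight half-log concentrations up to 100 uM for 48 h in serum-free induction medium.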

Measured: AC50

Sequence of Cytochrome P450 2C19 (Homo sapiens) (P33261 whole entry, looked up): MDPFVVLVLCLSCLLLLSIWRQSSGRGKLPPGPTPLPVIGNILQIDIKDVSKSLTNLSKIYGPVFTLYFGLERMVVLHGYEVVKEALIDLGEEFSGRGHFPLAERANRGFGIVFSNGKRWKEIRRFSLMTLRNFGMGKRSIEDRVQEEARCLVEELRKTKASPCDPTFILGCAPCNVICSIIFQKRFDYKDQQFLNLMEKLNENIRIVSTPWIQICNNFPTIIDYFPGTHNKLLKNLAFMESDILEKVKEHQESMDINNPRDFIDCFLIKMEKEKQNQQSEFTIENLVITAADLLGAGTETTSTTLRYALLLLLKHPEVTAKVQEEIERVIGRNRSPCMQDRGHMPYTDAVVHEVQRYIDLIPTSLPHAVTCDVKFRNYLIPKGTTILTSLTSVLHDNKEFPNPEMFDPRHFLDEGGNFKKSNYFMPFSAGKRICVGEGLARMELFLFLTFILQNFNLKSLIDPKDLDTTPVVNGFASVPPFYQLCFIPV
Sequence of Cytochrome P450 3A4 (Homo sapiens) (P08684 whole entry, looked up): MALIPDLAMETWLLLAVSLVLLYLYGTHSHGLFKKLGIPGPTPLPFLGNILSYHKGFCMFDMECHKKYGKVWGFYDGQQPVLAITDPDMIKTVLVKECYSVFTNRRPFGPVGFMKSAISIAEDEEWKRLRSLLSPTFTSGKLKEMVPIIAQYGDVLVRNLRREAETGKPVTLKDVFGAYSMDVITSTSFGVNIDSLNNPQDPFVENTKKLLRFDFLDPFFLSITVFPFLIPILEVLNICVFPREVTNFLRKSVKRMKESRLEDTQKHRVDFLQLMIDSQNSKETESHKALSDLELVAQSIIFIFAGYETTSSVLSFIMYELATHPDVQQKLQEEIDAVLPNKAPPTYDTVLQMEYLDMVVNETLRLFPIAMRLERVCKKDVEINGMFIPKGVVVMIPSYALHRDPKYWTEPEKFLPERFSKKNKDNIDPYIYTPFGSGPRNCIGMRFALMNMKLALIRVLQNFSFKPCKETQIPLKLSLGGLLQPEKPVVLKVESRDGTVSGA

Oc1cc(Cl)ccc1Oc1ccc(Cl)cc1Cl
active: [2] 17 µM and 51 µM | [3] 83.2 µM | CYP2C8 (gene 1558) 86.4 µM | CYP2C9 (gene 1559) 93.4 µM | CYP4A11 (gene 1579) 51 µM and 79.3 µM
inactive: [1] | [2] | [3] | CYP2C8 (gene 1558) | CYP2C9 (gene 1559) | CYP4A11 (gene 1579) | [4] | [5] | [6]

O=C(Nc1ccccc1)Nc1cnns1
inactive: [2] | [4] | [6]
active: [3] 89.1 µM | CYP2C8 (gene 1558) 88.7 µM | CYP2C9 (gene 1559) 84 µM | CYP4A11 (gene 1579) 72.9 µM | [5] 79.2 µM

O=[N+]([O-])c1c(Cl)c(Cl)c(Cl)c(Cl)c1Cl
active: [2] 5.88 µM
inactive: [3] | CYP2C8 (gene 1558) | CYP2C9 (gene 1559) | [4] | [5] | [6]

CCc1ccc(C(=O)NN(C(=O)c2cc(C)cc(C)c2)C(C)(C)C)cc1
inactive: CYP2C9 (gene 1559) | [5] | [6]
active: [2] 92.4 µM | [3] 2.71 µM | CYP2C8 (gene 1558) 12.1 µM | CYP4A11 (gene 1579) 77.2 µM | [4] 3.75 µM

CC(C)N(C(=O)COc1nnc(C(F)(F)F)s1)c1ccc(F)cc1
inactive: [2] | [3] | CYP2C8 (gene 1558) | CYP2C9 (gene 1559) | CYP4A11 (gene 1579) | [4] | [5] | [6]

CNC(=O)/C=C(\C)OP(=O)(OC)OC
inactive: [2] | [3] | CYP2C8 (gene 1558) | CYP2C9 (gene 1559) | CYP4A11 (gene 1579) | [4] | [5] | [6]

CC1(C)C(C=C(Cl)Cl)C1C(=O)OC(C#N)c1ccc(F)c(Oc2ccccc2)c1 (stereo unspecified)
inactive: CYP4A11 (gene 1579) | [5]
active: [2] 18.4 µM | [3] 20.7 µM | CYP2C8 (gene 1558) 17.1 µM | CYP2C9 (gene 1559) 14 µM | [4] 10.9 µM | [6] 61.4 µM

CNC(=O)Oc1cccc(N=CN(C)C)c1
inactive: [2] | [3] | CYP2C8 (gene 1558) | CYP2C9 (gene 1559) | CYP4A11 (gene 1579) | [4] | [5] | [6]

CCC(C)(C)C(=O)OC1=C(c2ccc(Cl)cc2Cl)C(=O)OC12CCCCC2
active: [4] 25 µM
inactive: [2] | [3] | CYP2C8 (gene 1558) | CYP2C9 (gene 1559) | CYP4A11 (gene 1579) | [5] | [6]

CC[C@H](C)[C@H]1O[C@]2(C=C[C@@H]1C)C[C@@H]1C[C@@H](C/C=C(\C)[C@@H](O[C@H]3C[C@H](OC)[C@@H](O[C@H]4C[C@H](OC)[C@@H](O)[C@H](C)O4)[C@H](C)O3)[C@@H](C)/C=C/C=C3\CO[C@@H]4[C@H](O)C(C)=C[C@@H](C(=O)O1)[C@]34O)O2 (tested in a mixture with another compound)
active: [2] 11 µM | [3] 11.6 µM | CYP2C8 (gene 1558) 14.1 µM | CYP2C9 (gene 1559) 7.85 µM | CYP4A11 (gene 1579) 7.39 µM | [4] 10 µM | [5] 10.1 µM | [6] 48.4 µM

CNC(=O)Oc1ccccc1OC(C)C
active: [2] 3.17 µM | [4] 0.594 µM
inactive: [3] | CYP2C8 (gene 1558) | CYP2C9 (gene 1559) | CYP4A11 (gene 1579) | [5] | [6]

CNC(=O)CSP(=S)(OC)OC
active: [2] 23.1 µM
inactive: [3] | CYP2C8 (gene 1558) | CYP2C9 (gene 1559) | CYP4A11 (gene 1579) | [4] | [5] | [6]

CC1(c2ccc(Oc3ccccc3)cc2)OC(=O)N(Nc2ccccc2)C1=O (stereo unspecified)
inactive: [6]
active: [2] 8.83 µM | [3] 26.3 µM | CYP2C8 (gene 1558) 15.9 µM | CYP2C9 (gene 1559) 17.4 µM | CYP4A11 (gene 1579) 8.16 µM | [4] 26.2 µM | [5] 8.41 µM

COP(=O)(OC)OC=C(Cl)Cl
inactive: [3] | CYP2C8 (gene 1558) | CYP2C9 (gene 1559) | CYP4A11 (gene 1579) | [4] | [5] | [6]
active: [2] 6.48 µM

COc1nn(CSP(=S)(OC)OC)c(=O)s1
inactive: CYP2C8 (gene 1558) | CYP2C9 (gene 1559) | CYP4A11 (gene 1579) | [4] | [5] | [6]
active: [2] 4.94 µM | [3] 10.6 µM

O=C(O)CCCOc1ccc(Cl)cc1Cl
inactive: CYP2C9 (gene 1559) | [4] | [5] | [6]
active: [2] 15.2 µM | [3] 14 µM | CYP2C8 (gene 1558) 14.6 µM | CYP4A11 (gene 1579) 10.1 µM

COP(=S)(OC)Oc1ccc([N+](=O)[O-])cc1
inactive: CYP2C8 (gene 1558) | CYP2C9 (gene 1559) | CYP4A11 (gene 1579) | [4] | [5] | [6]
active: [2] 15.7 µM | [3] 50 µM

O=C1c2ccccc2C(=O)N1SC(Cl)(Cl)Cl
inactive: [2] | [3] | CYP2C8 (gene 1558) | CYP2C9 (gene 1559) | CYP4A11 (gene 1579) | [4] | [5] | [6]

O=C(O)COc1ccc(Cl)cc1Cl
inactive: CYP2C9 (gene 1559) | [4] | [5] | [6]
active: [2] 20.8 µM | [3] 19.6 µM | CYP2C8 (gene 1558) 22 µM | CYP4A11 (gene 1579) 38.1 µM

C[C@H]1[C@H](c2ccc(Cl)cc2)SC(=O)N1C(=O)NC1CCCCC1
active: [2] 81.7 µM | [3] 89 µM | CYP2C8 (gene 1558) 77.8 µM | CYP2C9 (gene 1559) 78.6 µM | CYP4A11 (gene 1579) 40.4 µM | [4] 90 µM | [5] 72.3 µM
inactive: [6]

CCN(CC)C(=O)SCc1ccc(Cl)cc1
inactive: CYP2C8 (gene 1558) | CYP2C9 (gene 1559) | CYP4A11 (gene 1579) | [5] | [6]
active: [2] 4.36 µM | [3] 17.7 µM | [4] 9.92 µM

C#CCN1C(=O)COc2cc(F)c(N3C(=O)C4=C(CCCC4)C3=O)cc21
inactive: CYP2C8 (gene 1558) | CYP2C9 (gene 1559) | [5] | [6]
active: [2] 0.84 µM | [3] 6.97 µM | CYP4A11 (gene 1579) 20.5 µM | [4] 3.65 µM

COP(=S)(OC)Oc1ccc(SC)c(C)c1
active: [2] 7.23 µM | [3] 50 µM
inactive: CYP2C8 (gene 1558) | CYP2C9 (gene 1559) | CYP4A11 (gene 1579) | [5] | [6]

CCCN(CCC)c1c([N+](=O)[O-])cc(C(F)(F)F)cc1[N+](=O)[O-]
inactive: [3] | CYP2C8 (gene 1558) | CYP2C9 (gene 1559) | CYP4A11 (gene 1579) | [4] | [5] | [6]
active: [2] 50 µM

— PubChem BioAssay (EPA / NIEHS)
